Sampled rows, rich in hits. Any-hit rate of the full collection: about 2.4%.
B2AR arrestin = agonists driving beta-arrestin recruitment to human beta2-adrenergic receptor. P07550. beta-arrestin recruitment to beta2AR, cell-based reporter. Potency, µM (doses to about 46.1 µM), most hits filed as activators. actives 0.02% (n = 330,000); active = well fitted activation curve with a large enough effect; inconclusive = small, poorly fitted or top-dose-only effect; also: nearly all actives have a fitted effect of over 65% in size
D2 PAM-1 = potentiates the human D2 dopamine receptor allosterically. DiscoveRx D2 beta-arrestin cells, luminescence, 90 min; 100% = 57 uM dopamine signal. potentiation, % (no concentration beside the values). actives 0.23% (n = 360,000). AID 624464; in the data active = potentiation above about 50%; inconclusive = mostly about 30% to 49%
Target sequence (P14416 whole entry, looked up): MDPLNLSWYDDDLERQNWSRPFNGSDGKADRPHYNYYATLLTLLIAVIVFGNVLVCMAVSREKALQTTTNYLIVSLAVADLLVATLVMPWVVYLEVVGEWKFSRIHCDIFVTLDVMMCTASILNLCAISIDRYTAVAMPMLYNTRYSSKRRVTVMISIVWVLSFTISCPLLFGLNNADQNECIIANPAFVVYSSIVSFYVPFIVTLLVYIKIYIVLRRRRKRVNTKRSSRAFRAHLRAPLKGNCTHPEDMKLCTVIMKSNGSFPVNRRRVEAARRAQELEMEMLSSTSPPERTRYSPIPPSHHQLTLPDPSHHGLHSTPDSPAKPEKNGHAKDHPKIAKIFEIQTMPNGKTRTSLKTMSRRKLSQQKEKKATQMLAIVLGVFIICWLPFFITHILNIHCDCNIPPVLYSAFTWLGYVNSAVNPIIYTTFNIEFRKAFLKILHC
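D2 cells co-treated with compound plus 50 nM dopamine (EC20) for 90 min at 37 deg C to detect potentiation. Beta-arrestin recruitment was read as enzyme-fragment luminescence after 1 h at ambient temperature. Full response was set by 57 uM dopamine.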
D2 ag-1 = activates the human D2 dopamine receptor; actives 0.53% (n = 340,000); activation, % at 2 µM; AID 485358; HEK293 T-REx D2 cells, calcium flux agonist mode; P14416;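 active = activation over 3 SD above normal in the single-dose calcium agonist read, cut at about 30% in these data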
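Tetracycline-induced HEK293 T-REx cells with force-coupled D2 receptor, plated overnight at 30 C, loaded with no-wash calcium dye. After a 10 s baseline, compound was pin-added and calcium flux read kinetically for 180 s; calcium rises flagged agonists.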
D2 antagonist = antagonists of human D2 dopamine receptor; P14416; actives 2% (n = 340,000); HEK293 TREx D2 cells, calcium flux, dopamine EC80; inhibition, % at 10 µM; AID 485344; in the data active = inhibition above about 30%; inactive = below that, where a call was filed
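Antagonism is scored as inhibition of an EC80 dopamine-evoked calcium signal in a force-coupled, tetracycline-inducible HEK293 T-REx D2 line, with compound present 180 s before agonist.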
D2 PAM-2 = positively modulates the human D2 dopamine receptor allosterically. P14416. actives 0.34% (n = 340,000). potentiation, % at 10 µM. HEK293 T-REx D2, calcium flux, EC20 dopamine potentiation;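 active = potentiation over 3 SD above the plate norm, cut at about 30% in these data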
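Potentiation of an EC20 dopamine calcium response is measured in a force-coupled, tetracycline-inducible Hek293 Trex D2 line. Compound-only kinetic reads over 180 s flag agonists before dopamine addition.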
D2 ag-2 = agonists of human D2 dopamine receptor (beta-arrestin); P14416; DiscoveRx PathHunter D2 beta-arrestin, luminescence, 90 min; 100% = 57 uM dopamine signal; activation, % (test concentration not listed); actives 0.084% (n = 360,000); AID 624465; in the data active = activation above about 40%; inconclusive = between about 15% and that limit
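Agonist mode: compounds alone added to overnight-plated D2 PathHunter cells for 90 min at 37 C, with 57 uM final dopamine (EC100) defining full response. Beta-arrestin recruitment detected by chemiluminescent reagent, read after 1 h at ambient temperature.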
Of the large screens only hits and unclear results are named; the others gave an inactive call.

CSc1ccc(CN2CCN(C(=O)Cc3ccccc3)CC2)cc1	none (no result: B2AR arrestin, D2 ag-1, D2 antagonist, D2 PAM-2)
C=CCN(CC=C)C(=O)CCN1CC1C (configuration not stated)	none (no result: B2AR arrestin, D2 ag-1, D2 antagonist, D2 PAM-2)
COc1ccc2[nH]cc(CCN)c2c1	D2 ag-1 34
CC(=O)N1CC(=O)Nc2ccc(F)cc2C1c1ccccc1 (configuration not stated)	none
CCOc1cc(CNCCc2c[nH]c3ccccc23)cc(Cl)c1OC	none
CCOC(=O)C1CCCCC12C(C#N)=C(N)Oc1n[nH]c(C)c12 (configuration not stated)	D2 antagonist 30
CN1CCN(c2c(F)cc([N+](=O)[O-])c(N)c2Br)CC1	D2 antagonist 35
Cc1ccc2c(c1)Oc1ccccc1N=C2	none (no result: B2AR arrestin, D2 ag-1, D2 antagonist, D2 PAM-2)
CC1(C)C(c2ccccc2)=NC(c2cccnc2)N1O (configuration not stated)	none
COc1cc(Br)cc(CN2CCN(C)CC2)c1O	none
C#CC1(O)CCC2C3CCC4=C/C(=N/OCC(=O)NCC(=O)NC(C(=O)O)C(C)C)CC[C@]4(C)C3CC[C@@]21C (some centres not stated)	D2 antagonist 60
N#Cc1c(Br)n(C2OC(CO)C(O)C2O)c2ncnc(N)c12 (configuration not stated)	D2 PAM-1 inconclusive, D2 ag-2 70 (no result: B2AR arrestin, D2 ag-1, D2 antagonist, D2 PAM-2)
NNc1n[nH]c(=S)n1N	D2 ag-2 inconclusive
C[C@@H]1C(=O)O[C@@H]2[C@H](O)C34[C@@H]5OC(=O)C3(O[C@H]3OC(=O)[C@H](O)C34[C@H](C(C)(C)C)[C@H]5O)[C@@]12O (some centres not stated)	D2 antagonist 37
CC(=O)O[C@H]1C(=O)[C@@]2(C)C([C@H](OC(=O)c3ccccc3)[C@]3(O)C[C@H](OC(=O)[C@H](O)[C@@H](NC(=O)Cc4ccccc4)c4ccccc4)C(C)=C1C3(C)C)[C@]1(OC(C)=O)CO[C@@H]1C[C@@H]2O (some centres not stated)	none
COc1cc(CC(=O)N2C[C@H]3C[C@@H](C2)c2cccc(=O)n2C3)cc(OC)c1OC	none
Cc1cc(OC(=O)N(C)C)nc2c1c(C)nn2C	none
CCOC(=O)c1c(C)n(Cc2ccco2)c2c1cc(O)c1ccccc12	D2 PAM-1 72, D2 ag-2 inconclusive
O=C(CNC(=O)c1cccc(Cl)c1)Nc1ccc(Br)cc1C(=O)c1ccccc1	none
O=C(CNC(=O)c1ccc(Cl)cc1)Nc1ccc(Br)cc1C(=O)c1ccccc1	D2 antagonist 34
COc1ccccc1[As](=O)(O)CC(O)COc1ccc(Cl)cc1Cl (configuration not stated)	none (no result: D2 PAM-1, D2 ag-2)
CCOC(=O)c1ccc(NC(=O)c2c(O)[nH]c(=O)[nH]c2=O)cc1	D2 ag-1 54
CC1(CCCc2ccc(N(CCCl)CCCl)cc2)NC(=O)NC1=O (configuration not stated)	none (no result: B2AR arrestin, D2 ag-1, D2 antagonist, D2 PAM-2)
CC(C)(C)c1ccc(C(=O)C2CCCN(C3CCC3)C2)cc1 (configuration not stated)	D2 antagonist 37
COc1ccc(Br)cc1CN1CCN(CCO)CC1	D2 antagonist 55
Cc1ncoc1C(=O)NCC1=C(c2ccc3ccccc3c2)C[C@@H]2CC[C@H]1N2Cc1ccco1	none (no result: B2AR arrestin, D2 ag-1, D2 antagonist, D2 PAM-2)
CNc1ccc2oc(C[C@H]3O[C@@]4(CC[C@H]3C)O[C@H]([C@H](C)C(=O)c3ccc[nH]3)[C@H](C)C[C@H]4C)nc2c1C(=O)O	D2 ag-1 96, D2 antagonist 62
Nc1c([N+](=O)[O-])cc(F)c(N2CCNCC2)c1Br	none
CN1CCc2nc(SCc3cccc(Br)c3)c(C#N)cc2C1	none
CCN1CCN(Cc2cc(Br)ccc2O)CC1	D2 antagonist 64
COC(=O)C1=C(c2ccc(S(C)(=O)=O)cc2)C[C@@H]2CC[C@H]1N2C(=O)N1CCOCC1	none (no result: B2AR arrestin, D2 ag-1, D2 antagonist, D2 PAM-2)
O=C(c1ccco1)c1cn(Cc2ccc(Cl)cc2)c2ccccc12	D2 antagonist 31
COc1ccccc1N=Cc1c(O)n(C)c(=O)n(C)c1=O	D2 antagonist 35
CCCC/C(=N\O)c1c[nH]c2ccccc12	none
O=C(NCc1ccccc1)c1cccn(Cc2cccc(Cl)c2)c1=O	none
O=C1CN=C(c2ccccc2)c2cc(Cl)ccc2N1	none (no result: D2 ag-1, D2 antagonist, D2 PAM-2)
CCNC(=O)NC(=O)C(C)OC(=O)c1c(C)nn(Cc2ccccc2)c1Cl (configuration not stated)	D2 antagonist 40
Cc1ccccc1C1=NCC(=S)Nc2ccc(Cl)cc21	D2 antagonist 41
COc1ccc(CN2CCN(Cc3ccccc3F)CC2)cc1	D2 antagonist 31
Fc1ccc2c(c1)nnn2C1CCN(Cc2ccccc2)CC1	D2 antagonist 82
O=C1NCN(c2ccccc2)C12CCN(C(c1nnnn1C1CCCC1)C1CC1)CC2 (configuration not stated)	none (no result: B2AR arrestin, D2 ag-1, D2 antagonist, D2 PAM-2)
CN1CCN(c2ccc(N)cc2Cl)CC1	D2 antagonist 46
Cc1ccc2c(c1)C1CN(C)CCC1N2S(=O)(=O)c1ccccc1 (configuration not stated)	D2 antagonist 44
O=C(COC(=O)Cc1ccccc1)Nc1nnc(-c2ccccc2)o1	D2 antagonist 31
CCOc1cc(/C=C2\C(=O)NC(=O)N(CCc3ccc(F)cc3)C2=O)ccc1O	none
COc1ccc(C(c2c(O)c3ccccc3oc2=O)c2c(C)n(C)n(-c3ccccc3)c2=O)cc1 (configuration not stated)	D2 antagonist 93
CCOc1ccc(NC(=O)c2c(O)[nH]c(=O)[nH]c2=O)cc1	none (no result: B2AR arrestin, D2 ag-1, D2 antagonist, D2 PAM-2)
COc1ccc(-n2c(/C=C/c3cccc(F)c3)nc3ccccc3c2=O)c(OC)c1	none
CC(=O)N1CN2CN(C1)CN(C(C)=O)C2	D2 PAM-2 34
CCCCCCCCCOc1ccc2[nH]cc(CCN)c2c1	none (no result: D2 PAM-1, D2 ag-2)
NS(=O)(=O)OC(CCc1ccccc1)C(Cl)(Cl)Cl (configuration not stated)	D2 antagonist 38
COc1ccc(NC(=O)C2C3CCC(O3)C2C(=O)O)c(OC)c1 (configuration not stated)	none
CSc1ccc(CN2CCN(Cc3ccccc3Cl)CC2)cc1	D2 antagonist 70
CCNC(=O)NC(=O)C(C)OC(=O)c1c(C)nn(Cc2ccccc2Cl)c1Cl (configuration not stated)	none
O=c1[nH]c2ccccc2n1C1CCN(C(CCc2ccccc2)c2nnnn2Cc2ccccc2)CC1 (configuration not stated)	D2 PAM-1 52 (no result: B2AR arrestin, D2 ag-1, D2 antagonist, D2 PAM-2)
CSCCC(c1nnnn1Cc1ccccc1)N1CCC(n2c(=O)[nH]c3ccccc32)CC1 (configuration not stated)	D2 PAM-1 inconclusive (no result: B2AR arrestin, D2 ag-1, D2 antagonist, D2 PAM-2)
